Screening data as filed in PubChem BioAssay.
ATG4B inhibitor: ATG4B protease inhibitors, primary screen, biochemical, fluorescence, uHTS. inhibition, % at 8.33 µM. 340,000 tested, 0.51% active. Cysteine protease ATG4B (Homo sapiens), Q9Y4P1. ATG4B cleavage of LC3-PLA2, NBD-HPC fluorescence, 1 h. AID 504462, 2011; in the data active means inhibition above about 40%
V-ATPase pHluor: regulators of yeast V-ATPase proton pumping, primary screen, pHLuorin cytosolic pH fluorescence. AID 504577, 2011. S. cerevisiae. response, % at 10 µM. 350,000 tested, 0.37% active; in the data active means response mostly above about 7.3%, no sharp cut-off; inactive means mostly below about 5.4%; further: actives read high
AI-2 QS modul: Vibrio harveyi AI-2 quorum sensing modulators, primary screen, JMH597 strain, luminescence/OD600 ratio; activity change, % at 7.5 µM; AID 2094, 2009; Vibrio harveyi JMH597 AI-2 luminescence/OD600 ratio, 9 h; stronger effect = lower value; strain lacks LuxN and CqsS sensors; 0 = neutral-control median; 300,000 tested, 0.4% active; in the data active means activity change below about -75%, passing the limit was not always enough;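 further: luminescence divided by OD600 gain over 9 h not by final OD600 alone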
Efflux pump inh: inhibitors of Candida efflux pumps in yeast, primary screen, S. cerevisiae, Nile Red, multiplex | inhibition, % at 10 µM | S. cerevisiae Candida pump triplex | AID 485275, 2010 | 330,000 tested, 0.44% active;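 active means plate passing quality check with inhibition over a set limit, or well fluorescence over plate mean plus 4 SD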;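 further: Nile Red retained in pooled yeast measured as flow cytometry median fluorescence; 0% = buffer negative control and 100% = Enniatin B positive control; higher means more Nile Red kept so more efflux inhibition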
SUMO Mot1 rescue: yeast Mot1-301 growth rescue at high temperature, primary screen, SUMOylation pathway inhibitor project, S. cerevisiae, ATP luminescence, 38.5C; AID 2716, 2010; S. cerevisiae Mot1-301 growth rescue; percent above DMSO median, 100 means doubled; growth rescue, % at 18.8 µM; 320,000 tested, 1% active;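 active means every valid replicate shows activation above 250% relative to neutral control wells; inactive means the rest, any valid replicate at or below 250%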;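 further: OY570 slx delta 5 strain wells were the positive control but not used for scaling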
ATG4B conf: ATG4B protease inhibitors, retest, confirmation, biochemical, fluorescence, single concentration. shares compounds with ATG4B inhibitor. AID 504757, 2011. 320 tested, 92% active. ATG4B protease fluorescent substrate cleavage assay. inhibition, % at 8.33 µM; in the data active means inhibition above about 39%
PLA2 counter: PLA2 enzyme inhibition, counter-screen for ATG4B inhibitor project, biochemical, single concentration, uHTS hits | shares compounds with ATG4B inhibitor | 1,600 tested, 66% active | purified PLA2, NBD-C6-HPC fluorescence, 45 min | inhibition, % at 8.33 µM; in the data active means inhibition above about 50%
Target sequence (P04054 whole entry, looked up): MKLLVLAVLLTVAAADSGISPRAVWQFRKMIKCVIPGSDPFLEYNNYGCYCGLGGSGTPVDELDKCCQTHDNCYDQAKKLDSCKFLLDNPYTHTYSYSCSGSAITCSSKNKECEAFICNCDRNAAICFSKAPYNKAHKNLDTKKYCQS
Active calls of the source: *; / = no result given; ! = not active in a repeat. Hits are enriched below; roughly 2.5% of the tested compounds scored in any of these assays.

SMILES	ATG4B inhibitor	V-ATPase pHluor	AI-2 QS modul	Efflux pump inh	SUMO Mot1 rescue	PLA2 counter	others
Cc1ccc(SCCNC(=O)/C=C/c2ccccc2Cl)cc1	56.2*	-1.7	26.7	0.0	28.9	65.9*
COc1ccc(N(CC(=O)Nc2cccc(C)c2)S(=O)(=O)c2ccc(C)cc2)cc1OC	-3.6	-2.2	9.0	-0.3	-0.1	/
O=C(CSc1ccc(Cl)cc1)NC1CCCC1	-9.9	-0.9	9.9	0.0	-3.6	/
Cn1cccc1/C=C(\C#N)C(N)=S	0.5	-0.8	13.3	-0.1	-8.4	/
COC(C(=O)Nc1ccnn1C1CCN(C(=O)c2ccc(C=O)cc2)CC1)c1ccccc1 (configuration not stated)	-0.7	1.1	11.2	0.3	-16.1	/
CCOc1ccc2nc(SCC(=O)NC3CCCc4ccccc43)sc2c1 (configuration not stated)	50.2*	-81.4	4.0	-0.1	-13.2	44.0
CC(C)(C)c1ccc(C(=O)Nc2ccccc2Cl)cc1	45.3*	-1.9	12.1	0.0	30.2	55.4*
C[C@H](CO)N1C[C@H](C)[C@@H](CN(C)S(=O)(=O)c2ccc(F)cc2)Oc2ccc(NC(=O)Cc3ccccc3)cc2C1=O	-7.9	3.3	/	0.0	-0.5	/
COC(=O)C(Sc1nc(C)cc(C)c1C#N)c1ccccc1 (configuration not stated)	49.6*	-4.5	17.3	0.0	43.7	56.2*
CC(NC(=O)c1cccc(S(=O)(=O)N2CCN(Cc3ccccc3)CC2)c1)c1ccc(Cl)cc1 (configuration not stated)	-10.2	0.3	/	/	/	/
Cc1ccc(Cl)c(NC(=O)COC(=O)c2cc[n+]([O-])cc2)c1Cl	5.3	-2.7	/	-0.3	-4.0	/
Cc1ccccc1CN(C)CC(=O)Nc1ccccc1-c1ccccc1	51.5*	0.8	33.4	-0.1	23.5	53.6*
Cc1cccc(C)c1OCC(=O)Nc1cccc(NC(=O)c2ccco2)c1	47.8*	-0.5	18.3	0.1	1.3	49.0	ATG4B conf=56.6*
CCOc1ccc(S(=O)(=O)N2CCC(C(=O)N3CCCC3)CC2)cc1C	-0.8	0.8	-3.3	0.0	0.6	/
CC1(c2ccc(OC(F)F)cc2)NC(=O)N(CC(=O)Nc2ccc(S(N)(=O)=O)cc2)C1=O (configuration not stated)	-12.8	-0.1	-14.0	-0.1	-9.8	/
Cc1ccc(-c2csc(NC(=O)c3cccc([N+](=O)[O-])c3C(=O)O)n2)cc1	52.7*	-2.6	-4.5	0.0	4.8	69.3*
Cc1onc(-c2ccccc2Cl)c1C(=O)N1CCN(c2ccc(F)cc2)CC1	-1.7	2.6	6.3	0.0	-21.6	/
O=C(O)c1ccccc1C(=O)Nc1nc(-c2ccc3ccccc3c2)cs1	83.1*	-1.7	27.6	0.0	-17.5	84.4*
NC(=O)C1CCN(c2nc(-c3cc4ccccc4o3)cs2)CC1	45.3*	4.9	/	-0.2	2.9	49.5
COc1cc(/C=C/CN2CCC(Oc3ccc(C(=O)N4CCCC4)cc3)CC2)ccc1O	40.2*	-4.0	24.3	/	/	50.0
O=C(c1ccc(Cl)cc1)C1C2C(=O)N(c3ccccc3)C(=O)C2C2CCCN21 (configuration not stated)	-14.2	-1.1	1.0	/	/	/
O=C(CNC(=O)c1cc2c(n(-c3ccccc3)c1=O)CCCC2=O)c1ccccc1	-6.4	-1.8	14.5	-0.1	-9.6	/
COC(=O)N/N=C/c1cn(Cc2c(Cl)cccc2Cl)c2ccccc12	42.0*	0.0	24.8	-0.3	12.6	50.6*
